Measured values: PubChem BioAssay (NCI)
The panel holds about 83,000 compounds, 20% with a hit somewhere; the sample as a whole holds those more often.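 96-well plates, one dose, 48 hours. Percent growth reported; active if below 10.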 Unmarked numbers belong to inactive results. Active and inactive are the calls of the source.

What follows are molecules tested on OVCAR-3 ovarian (assay: NCI-60 one-dose screen, 48 h (100 = growth as untreated, 0 = no growth, -100 = all killed)). Conditions: 10 µM unless noted.

**Q.** For `Cc1ccc(C(C(N)=O)C(C(N)=O)c2ccccc2)cc1` (stereo unspecified), which growth is on record?
**A.** The growth was 114%.

**Q.** How did the growth turn out when `CC(C)n1cnc2c(=S)nc[nH]c21` was run?
**A.** The growth was 105%.

**Q.** `CC(C)N1CN2C(=S)NC3C2N(C1)C(=S)N3C` (stereo unspecified) was tested. Which growth did it give?
**A.** Its growth is 103%.

**Q.** How did the growth turn out when `S=C1CCSC(=S)N1CCCN1C(=S)CCSC1=S` was run?
**A.** The growth was 34.1%.

**Q.** How did the growth turn out when `CCOC(=O)CSc1ncnc2c1c(-c1ccccc1)c(-c1ccccc1)n2-c1ccc(C)cc1` was run?
**A.** The growth was 66.4%.

**Q.** With `O=C1/C(=C/c2ccc(Cl)c(Cl)c2)CN(C(=O)C(Cl)Cl)C/C1=C\c1ccc(Cl)c(Cl)c1` as the molecule, how does the growth read?
**A.** Its growth is -97.9% (active).

**Q.** For `CCO/C=N/C1=C(C#N)C(c2ccc(OC)cc2)c2sc3c(F)cccc3c2O1` (stereo unspecified), which growth is on record?
**A.** Its growth is 8.12% (active).

**Q.** For `COc1ccc(C(c2cc(OC)c(OC)c(OC)c2)N2CCN(c3ccccc3)CC2)cc1` (stereo unspecified), which growth is on record?
**A.** Its growth is 90.1%.

**Q.** Which growth does the source give for `CCN(CC)CCOc1ccc(C(=C(C)c2ccc(Cl)cc2)c2ccc(OCCN(CC)CC)cc2)cc1` here?
**A.** Its growth is -70.5% (active).

**Q.** With `CN1CCN(C(=O)c2ccc(NC(=O)Nc3ccc(-c4nc(N5CCOCC5)c5cccn5n4)cc3)cc2)CC1` as the molecule, how does the growth read?
**A.** The growth was -5.24% (active).

**Q.** How did the growth turn out when `Cc1ccc(S(=O)(=O)N2CCCC2CO)cc1` (stereo unspecified) was run?
**A.** The growth was 104%.

**Q.** Which growth does the source give for `Nc1c(C(=O)Nc2ccccc2Cl)sc2nc3c(cc12)C(O)CCC3` (stereo unspecified) here?
**A.** The growth was 15.5%.

**Q.** `Cc1nc2sc(C(=O)Nc3ccccc3)c(N)c2cc1C(=O)c1ccccc1` was tested. Which growth did it give?
**A.** The growth was 29.2%.

**Q.** `Cc1ccc(Cl)cc1Nc1nc(C(F)(F)F)ccc1C(=O)N/N=C/c1cccnc1` was tested. Which growth did it give?
**A.** Its growth is 33.9%.

**Q.** With `CC(C)(C)n1cc(-c2ccnc(NCCCNS(=O)(=O)c3ccc(F)cc3)c2)c(-c2cccc(F)c2)n1` as the molecule, how does the growth read?
**A.** The growth was 74.8%.

**Q.** Which growth does the source give for `COC(=O)/C(CCC=C(C)C)=C1\[C@@H](OC(C)=O)C[C@@]2(C)[C@H]1C[C@@H](O)[C@H]1[C@@]3(C)CC[C@H](NCCN)[C@@H](C)[C@@H]3CC[C@@]12C` here?
**A.** Its growth is 83.8%.

**Q.** With `Oc1c(Cl)cc(Cl)c2ccc(Cn3cc(-c4ccc(C(F)(F)F)cc4)nn3)nc12` as the molecule, how does the growth read?
**A.** The growth was -16.1% (active).

**Q.** For `CC1(C)CC2=C3C=C[C@@H]4[C@@]5(C)CCC(=O)C(C)(C)[C@@H]5CC[C@@]4(C)[C@]3(C)CC[C@@]2(C(=O)O)CC1=O`, which growth is on record?
**A.** The growth was 60.1%.

**Q.** How did the growth turn out when `COC(=O)CCC(=O)C(=O)OC` was run?
**A.** The growth was 5.88% [10 mM] (active).

**Q.** `COC(C(=O)[C@@H](O)[C@@H](C)O)[C@@H]1Cc2cc3cc(O[C@H]4C[C@@H](O[C@H]5C[C@@H](O)[C@H](O)C(C)O5)[C@H](O)C(C)O4)cc(O)c3c(O)c2C(=O)[C@H]1O[C@H]1C[C@@H](O[C@H]2C[C@@H](O[C@H]3C[C@@H](OC)[C@H](O)C(C)O3)[C@@H](O)C(C)O2)[C@H](O)C(C)O1` (stereo partly specified) was tested. Which growth did it give?
**A.** The growth was 61%.

**Q.** How did the growth turn out when `CC(C)N1CCN(Cc2ccc3c(NNC(=O)c4ccccc4)nc4cc(F)ccc4n23)CC1` was run?
**A.** Its growth is 39.8%.

These molecules were tested on HS 578T breast in the same assay as above. Conditions: 10 µM unless noted.

**Q.** `O=c1oc2ccc([N+](=O)[O-])cc2cc1Br` was tested. Which growth did it give?
**A.** The growth was 106%.

**Q.** With `O=C1/C(=C/c2ccccc2Br)COc2ccc(O)c(O)c21` as the molecule, how does the growth read?
**A.** The growth was 25.2%.

**Q.** How did the growth turn out when `COc1cc2c(c(OC)c1OC)-c1ccc(OC)c(=O)cc1[C@@H](NC(=O)CCl)CC2` was run?
**A.** Its growth is 63.4%.

**Q.** How did the growth turn out when `CCCCNc1ccc(C#N)c(OCCN(CC)CC)c1` was run?
**A.** Its growth is 123%.

**Q.** Which growth does the source give for `O=C(c1ccccc1)C1C(=O)N2C(=S)N(c3ccccc3)C(=O)C2C1c1ccc(Cl)cc1` (stereo unspecified) here?
**A.** Its growth is 88.9%.

**Q.** With `CCOc1ccc(NC(=O)CSc2oc(-c3ccccc3)nc2S(=O)(=O)c2ccc(F)cc2)cc1` as the molecule, how does the growth read?
**A.** Its growth is 74.2%.

**Q.** For `COc1cc(-n2cc(-c3cc(O)c(C/C=C(\C)CCC=C(C)C)c(O)c3)nn2)cc2c1O[C@]1(C)CC[C@@H](O)C(C)(C)[C@H]1C2`, which growth is on record?
**A.** The growth was 19.6%.

**Q.** How did the growth turn out when `CCOC(=O)/C=C1\S/C(=N\Nc2cc(=O)[nH]c3ccc(Cl)cc23)N(c2ccccc2)C1=O` was run?
**A.** The growth was 99.8%.

**Q.** How did the growth turn out when `O=c1oc2c(cnc3ccccc32)cc1-c1ccsc1` was run?
**A.** The growth was 94.9%.

**Q.** How did the growth turn out when `C=CCc1c2c(c(OC)c3ccoc13)C(=O)/C(=C/c1ccccc1OC)O2` was run?
**A.** Its growth is 58.1%.

**Q.** `CC(=O)Nc1nc2ccc(NS(=O)(=O)c3cccc4c(N(C)C)cccc34)cc2[nH]1` was tested. Which growth did it give?
**A.** Its growth is 52.3%.

**Q.** With `O=C1C(Cl)=C(Oc2ccccc2)C(=O)c2ccccc21` as the molecule, how does the growth read?
**A.** Its growth is 31.6%.

**Q.** With `O=C(O)/C(=C\c1ccc(Cl)cc1)c1ccc(Cl)cc1` as the molecule, how does the growth read?
**A.** The growth was 78%.

**Q.** Which growth does the source give for `OCc1cccc(-c2ccc3ncc(-c4nc(NC5CC5)ncc4F)n3c2)c1` here?
**A.** The growth was -29.8% (active).

**Q.** Which growth does the source give for `C=CCn1cc(-c2nc3ccccc3s2)c2cc(-c3ccc4c5c(cccc35)C(=O)N(N)C4=O)ccc21` here?
**A.** The growth was 103%.

**Q.** For `Cc1ccc(C(C(N)=O)C(C(N)=O)c2ccccc2)cc1` (stereo unspecified), which growth is on record?
**A.** Its growth is 124%.

**Q.** `CC(C)n1cnc2c(=S)nc[nH]c21` was tested. Which growth did it give?
**A.** The growth was 108%.

**Q.** Which growth does the source give for `CC(C)N1CN2C(=S)NC3C2N(C1)C(=S)N3C` (stereo unspecified) here?
**A.** The growth was 95.6%.

**Q.** Which growth does the source give for `S=C1CCSC(=S)N1CCCN1C(=S)CCSC1=S` here?
**A.** Its growth is 83.2%.

**Q.** How did the growth turn out when `CCN1CCN(Cc2cn(CC(=O)Nc3ccc4c(ccn4Cc4ccccc4)c3)nn2)CC1` was run?
**A.** Its growth is 100%.

**Q.** For `CCOC(=O)CSc1ncnc2c1c(-c1ccccc1)c(-c1ccccc1)n2-c1ccc(C)cc1`, which growth is on record?
**A.** Its growth is 81.7%.

**Q.** With `O=C1/C(=C/c2ccc(Cl)c(Cl)c2)CN(C(=O)C(Cl)Cl)C/C1=C\c1ccc(Cl)c(Cl)c1` as the molecule, how does the growth read?
**A.** The growth was -5.11% (active).

**Q.** With `CCO/C=N/C1=C(C#N)C(c2ccc(OC)cc2)c2sc3c(F)cccc3c2O1` (stereo unspecified) as the molecule, how does the growth read?
**A.** Its growth is 4.04% (active).

**Q.** How did the growth turn out when `COc1ccc(C(c2cc(OC)c(OC)c(OC)c2)N2CCN(c3ccccc3)CC2)cc1` (stereo unspecified) was run?
**A.** Its growth is 101%.

**Q.** For `CCN(CC)CCOc1ccc(C(=C(C)c2ccc(Cl)cc2)c2ccc(OCCN(CC)CC)cc2)cc1`, which growth is on record?
**A.** The growth was -52.5% (active).

**Q.** `CN1CCN(C(=O)c2ccc(NC(=O)Nc3ccc(-c4nc(N5CCOCC5)c5cccn5n4)cc3)cc2)CC1` was tested. Which growth did it give?
**A.** The growth was -28.9% (active).

**Q.** How did the growth turn out when `Cc1ccc(S(=O)(=O)N2CCCC2CO)cc1` (stereo unspecified) was run?
**A.** The growth was 79.5%.

**Q.** With `Nc1c(C(=O)Nc2ccccc2Cl)sc2nc3c(cc12)C(O)CCC3` (stereo unspecified) as the molecule, how does the growth read?
**A.** Its growth is 58.5%.

**Q.** Which growth does the source give for `Cc1nc2sc(C(=O)Nc3ccccc3)c(N)c2cc1C(=O)c1ccccc1` here?
**A.** The growth was 13%.

**Q.** With `O=C1CC(N2C(=O)/C(=C/C(Cl)=C\c3ccc([N+](=O)[O-])cc3)SC2=S)C(=O)N1c1ccc(Cl)cc1` (stereo unspecified) as the molecule, how does the growth read?
**A.** The growth was 21.7%.

**Q.** How did the growth turn out when `Cc1ccc(Cl)cc1Nc1nc(C(F)(F)F)ccc1C(=O)N/N=C/c1cccnc1` was run?
**A.** Its growth is 39.9%.

**Q.** How did the growth turn out when `CC(C)(C)n1cc(-c2ccnc(NCCCNS(=O)(=O)c3ccc(F)cc3)c2)c(-c2cccc(F)c2)n1` was run?
**A.** The growth was 78.9%.

**Q.** For `COC(=O)/C(CCC=C(C)C)=C1\[C@@H](OC(C)=O)C[C@@]2(C)[C@H]1C[C@@H](O)[C@H]1[C@@]3(C)CC[C@H](NCCN)[C@@H](C)[C@@H]3CC[C@@]12C`, which growth is on record?
**A.** Its growth is 77.9%.

**Q.** For `C=C1C(=O)O[C@H]2[C@H]1CC/C(COC(=O)NCc1ccc(Cn3c(=O)sn(CCI)c3=O)cc1)=C\CC[C@@]1(C)O[C@@H]21`, which growth is on record?
**A.** The growth was 94.3%.

**Q.** `COc1cc(-c2nc(SCC(C)C)nc(Nc3cccc4ccccc34)c2C#N)cc(OC)c1OC` was tested. Which growth did it give?
**A.** Its growth is 106%.

**Q.** `Oc1c(Cl)cc(Cl)c2ccc(Cn3cc(-c4ccc(C(F)(F)F)cc4)nn3)nc12` was tested. Which growth did it give?
**A.** Its growth is 87.7%.

**Q.** How did the growth turn out when `CC1(C)CC2=C3C=C[C@@H]4[C@@]5(C)CCC(=O)C(C)(C)[C@@H]5CC[C@@]4(C)[C@]3(C)CC[C@@]2(C(=O)O)CC1=O` was run?
**A.** Its growth is 95.6%.

**Q.** `COC(=O)CCC(=O)C(=O)OC` was tested. Which growth did it give?
**A.** Its growth is 25.2% [10 mM].

**Q.** With `COC(C(=O)[C@@H](O)[C@@H](C)O)[C@@H]1Cc2cc3cc(O[C@H]4C[C@@H](O[C@H]5C[C@@H](O)[C@H](O)C(C)O5)[C@H](O)C(C)O4)cc(O)c3c(O)c2C(=O)[C@H]1O[C@H]1C[C@@H](O[C@H]2C[C@@H](O[C@H]3C[C@@H](OC)[C@H](O)C(C)O3)[C@@H](O)C(C)O2)[C@H](O)C(C)O1` (stereo partly specified) as the molecule, how does the growth read?
**A.** The growth was 46.2%.

**Q.** For `CC(C)N1CCN(Cc2ccc3c(NNC(=O)c4ccccc4)nc4cc(F)ccc4n23)CC1`, which growth is on record?
**A.** Its growth is 75.8%.
